# Measurements from PubChem BioAssay.
# Activity calls are given as the source filed them.
# What was measured:
# [1] = binders of probe aFSTL3 on microarray, primary screen, stem cell growth factor project, biochemical, small-molecule microarray, fluorescence 635/667 (AID 1064); conditions: higher = more signal;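 note: measures binding of the biotinylated anti-FSTL3 antibody to printed compounds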
# [2] = binders from COS7 lysate, DM2A8 probe, primary screen, torsin A project, cell lysate, small-molecule microarray, fluorescence 635/667 (AID 1065); conditions: higher = more signal, COS7 lysate expressing mutant human TOR1A
# [3] = binders of probe aFGF2 on microarray, primary screen, stem cell growth factor project, biochemical, small-molecule microarray, fluorescence 635/667 (AID 1067); conditions: higher = more signal;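 note: measures binding of biotinylated aFGF2 protein to printed compounds on slides; z-score merges feature fluorescence and signal-to-noise across triplicate slides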
# [4] = binders of probe aFGF10 on microarray, primary screen, stem cell growth factor project, biochemical, small-molecule microarray, fluorescence 635/667 (AID 1071); conditions: higher = more signal;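 note: score merges 667 nm spot intensity and signal to noise from triplicate slides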
# [5] = target: Neurogenic locus notch homolog protein 2 (Homo sapiens) (UniProt Q04721); experiment: Notch2 binders on small-molecule microarrays, primary screen, biochemical, small-molecule microarray, 635 nm fluorescence, stem cell growth factors (AID 1073); conditions: Notch2 binding, higher = more signal
# [6] = target: Pro-neuregulin-1, membrane-bound isoform (Homo sapiens) (UniProt Q02297); experiment: NRG1 binders on small-molecule microarrays, primary screen, psychiatric disease protein project, biochemical, small-molecule microarray, fluorescence 635/667 (AID 1075); conditions: NRG1 binding, 635 nm fluorescence, higher = more signal;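 note: score combines 667 nm spot fluorescence with signal to noise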
# [7] = tested on: Neuregulin-1 EGF-like domain; experiment: binders of neuregulin-1 EGF-like domain, primary screen, biochemical, small-molecule microarray, 635 nm fluorescence (AID 1081); conditions: small-molecule microarray binding, higher = more signal;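 note: binding of the protein to compounds printed on small-molecule microarray slides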
# [8] = FRG1 promoter luciferase signal modulators, primary screen, FRG1 inhibition for FSHD, cell-based, C2C12 myotubes, firefly/Renilla luciferase, luminescence (AID 1084); conditions: higher = more signal, called active from +8 up or from −8 down
# [9] = binders of probe aFST on microarray, primary screen, stem cell growth factor project, biochemical, small-molecule microarray, fluorescence 635/667 (AID 1086); conditions: higher = more signal;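 note: score merges 667 nm fluorescence with signal-to-noise of each printed compound spot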
# [10] = binders of probe aHhip on microarray, primary screen, stem cell growth factor project, biochemical, small-molecule microarray, fluorescence 635/667 (AID 1087); conditions: higher = more signal;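 note: score merges spot fluorescence at 667nm with spot signal to noise ratio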
# [11] = tested on: PRMT1 (protein arginine N-methyltransferase 1); experiment: PRMT1 binders on small-molecule microarrays, primary screen, biochemical, small-molecule microarray, 635 nm fluorescence (AID 1088); conditions: small-molecule microarray binding, higher = more signal;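 note: binding of Prmt1 protein to compounds spotted on small-molecule microarray slides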
# [12] = yeast growth modulation, basal conditions, primary screen, YJM789 clinical isolate, OD600, 24 h (AID 1089);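 note: growth of clinical yeast isolate S. cerevisiae YJM 789 seeded 1000 cells per well; test concentration not given here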; conditions: S. cerevisiae YJM789 growth, higher = more signal, called active from +8 up or from −8 down
# [13] = fission yeast growth modulation, primary screen, strain 972, OD600, 24 h, no modulator (AID 1090);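 note: basal condition with compound alone and no growth modifier present; test concentration not given here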; conditions: S. pombe 972 growth, higher = more signal, called active from +8 up or from −8 down
# [14] = S. cerevisiae growth modulation with rapamycin, primary screen, strain BY4716, OD600, 96 h (AID 1091); conditions: higher = more signal, called active from +8 up or from −8 down; note: test concentration not given here
# [15] = target: Torsin-1A-interacting protein 2 (Homo sapiens) (UniProt Q8NFQ8); experiment: LULL1 binders on small-molecule microarray, primary screen, cell lysate, human LULL1 lysate, 635/667 nm fluorescence (AID 1092); conditions: hLULL1 lysate binding, 635 nm fluorescence, higher = more signal;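 note: probe is lysate of COS7 cells overexpressing human LULL1; score merges per-feature 667 nm fluorescence with signal-to-noise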
# [16] = E. coli growth modulation, two-sided OD650, primary screen, E. coli filamentation project, strain DRC41, 24 h (AID 1093); conditions: OD650, 24 h, higher = more signal, called active from +8 up or from −8 down;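 note: MC1000 strain lacking acrAB efflux and sulA so SOS filamentation is blocked; test concentration not given here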
# [17] = small-molecule microarray binders of probe aLefty2, primary screen, biochemical, biotinylated probe, 635/667 nm fluorescence (AID 1094); conditions: higher = more signal;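 note: score merges spot fluorescence near 667 nm with spot signal-to-noise ratio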
# [18] = tested on: Noggin (protein binding on small-molecule microarray); experiment: Noggin binders on small-molecule microarray, primary screen, biochemical, 635/667 nm fluorescence (AID 1095); conditions: 635 nm fluorescence, higher = more signal;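 note: score merges 667 nm feature fluorescence with signal to noise over triplicate slides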
# [19] = target: Neurogenic locus notch homolog protein 3 (Homo sapiens) (UniProt Q9UM47); experiment: NOTCH3 binders on small-molecule microarray, primary screen, biochemical, 635/667 nm fluorescence (AID 1096); conditions: NOTCH3 binding, 635 nm fluorescence, higher = more signal
# [20] = small-molecule microarray binders of probe aEGFR, primary screen, biochemical, biotinylated probe, 635/667 nm fluorescence (AID 1097); conditions: higher = more signal;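 note: probe is a biotinylated anti-EGFR antibody binding compounds printed on slides; score combines fluorescence near 667 nm and signal to noise of each spot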
# Chain of Neurogenic locus notch homolog protein 3 (Homo sapiens) (Q9UM47 whole entry, looked up): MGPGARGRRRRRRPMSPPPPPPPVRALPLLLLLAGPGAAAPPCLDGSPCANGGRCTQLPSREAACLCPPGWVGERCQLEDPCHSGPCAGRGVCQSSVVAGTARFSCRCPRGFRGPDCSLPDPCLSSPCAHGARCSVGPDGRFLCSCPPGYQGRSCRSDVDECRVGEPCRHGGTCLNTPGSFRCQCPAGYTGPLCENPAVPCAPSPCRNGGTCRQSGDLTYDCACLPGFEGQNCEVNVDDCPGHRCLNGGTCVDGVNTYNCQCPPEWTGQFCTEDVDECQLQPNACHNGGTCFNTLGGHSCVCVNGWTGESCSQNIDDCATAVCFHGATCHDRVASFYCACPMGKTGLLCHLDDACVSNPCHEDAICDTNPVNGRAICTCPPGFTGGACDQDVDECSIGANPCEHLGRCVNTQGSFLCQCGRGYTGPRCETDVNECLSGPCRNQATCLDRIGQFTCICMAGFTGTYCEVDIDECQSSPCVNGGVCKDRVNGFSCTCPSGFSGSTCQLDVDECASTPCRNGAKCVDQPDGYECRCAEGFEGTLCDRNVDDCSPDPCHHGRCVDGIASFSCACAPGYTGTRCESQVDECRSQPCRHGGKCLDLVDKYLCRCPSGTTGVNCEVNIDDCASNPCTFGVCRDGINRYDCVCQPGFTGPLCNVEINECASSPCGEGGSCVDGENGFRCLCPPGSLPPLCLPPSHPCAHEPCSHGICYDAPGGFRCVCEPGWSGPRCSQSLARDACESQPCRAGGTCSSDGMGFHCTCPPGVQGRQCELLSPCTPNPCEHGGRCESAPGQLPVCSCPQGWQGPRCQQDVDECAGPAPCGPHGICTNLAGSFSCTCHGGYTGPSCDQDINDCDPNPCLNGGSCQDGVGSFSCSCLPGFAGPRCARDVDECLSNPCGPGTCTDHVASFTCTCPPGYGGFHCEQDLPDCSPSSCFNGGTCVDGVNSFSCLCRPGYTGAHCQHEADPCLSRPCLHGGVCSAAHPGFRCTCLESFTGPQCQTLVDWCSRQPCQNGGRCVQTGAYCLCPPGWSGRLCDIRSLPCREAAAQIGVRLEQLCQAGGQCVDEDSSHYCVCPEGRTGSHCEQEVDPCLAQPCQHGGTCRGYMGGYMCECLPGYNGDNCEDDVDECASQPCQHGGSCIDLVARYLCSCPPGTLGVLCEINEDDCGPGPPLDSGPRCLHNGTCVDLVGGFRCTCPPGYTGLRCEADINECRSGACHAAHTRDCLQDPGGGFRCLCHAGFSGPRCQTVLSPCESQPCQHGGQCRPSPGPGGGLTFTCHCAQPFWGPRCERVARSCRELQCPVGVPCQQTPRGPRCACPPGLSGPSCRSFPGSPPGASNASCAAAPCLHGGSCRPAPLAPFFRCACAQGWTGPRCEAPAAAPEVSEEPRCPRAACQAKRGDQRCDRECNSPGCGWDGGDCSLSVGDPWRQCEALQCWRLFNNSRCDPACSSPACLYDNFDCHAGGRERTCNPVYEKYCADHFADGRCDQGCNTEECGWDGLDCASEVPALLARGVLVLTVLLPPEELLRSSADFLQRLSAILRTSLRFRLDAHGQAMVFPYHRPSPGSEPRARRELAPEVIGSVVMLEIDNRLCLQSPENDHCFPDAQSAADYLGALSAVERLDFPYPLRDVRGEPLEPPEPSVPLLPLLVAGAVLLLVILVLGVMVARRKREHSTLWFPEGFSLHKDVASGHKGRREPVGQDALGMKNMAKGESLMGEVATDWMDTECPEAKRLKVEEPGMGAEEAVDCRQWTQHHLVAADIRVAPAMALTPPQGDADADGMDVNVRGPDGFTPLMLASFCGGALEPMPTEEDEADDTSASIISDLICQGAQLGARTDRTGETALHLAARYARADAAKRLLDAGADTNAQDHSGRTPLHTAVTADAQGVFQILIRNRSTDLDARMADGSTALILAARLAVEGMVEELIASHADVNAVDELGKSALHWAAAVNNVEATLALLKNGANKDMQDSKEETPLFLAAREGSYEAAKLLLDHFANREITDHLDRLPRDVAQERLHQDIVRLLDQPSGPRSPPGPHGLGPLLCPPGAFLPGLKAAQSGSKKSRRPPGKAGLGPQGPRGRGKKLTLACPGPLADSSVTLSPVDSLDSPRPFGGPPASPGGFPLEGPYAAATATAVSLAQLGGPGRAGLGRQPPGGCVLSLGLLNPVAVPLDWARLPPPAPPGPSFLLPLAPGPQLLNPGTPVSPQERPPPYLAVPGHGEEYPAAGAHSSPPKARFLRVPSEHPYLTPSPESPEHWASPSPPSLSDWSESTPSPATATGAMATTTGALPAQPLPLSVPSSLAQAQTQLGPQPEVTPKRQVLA
# Chain of Pro-neuregulin-1, membrane-bound isoform (Homo sapiens) (Q02297 whole entry, looked up, the tested form may be a part, canonical isoform): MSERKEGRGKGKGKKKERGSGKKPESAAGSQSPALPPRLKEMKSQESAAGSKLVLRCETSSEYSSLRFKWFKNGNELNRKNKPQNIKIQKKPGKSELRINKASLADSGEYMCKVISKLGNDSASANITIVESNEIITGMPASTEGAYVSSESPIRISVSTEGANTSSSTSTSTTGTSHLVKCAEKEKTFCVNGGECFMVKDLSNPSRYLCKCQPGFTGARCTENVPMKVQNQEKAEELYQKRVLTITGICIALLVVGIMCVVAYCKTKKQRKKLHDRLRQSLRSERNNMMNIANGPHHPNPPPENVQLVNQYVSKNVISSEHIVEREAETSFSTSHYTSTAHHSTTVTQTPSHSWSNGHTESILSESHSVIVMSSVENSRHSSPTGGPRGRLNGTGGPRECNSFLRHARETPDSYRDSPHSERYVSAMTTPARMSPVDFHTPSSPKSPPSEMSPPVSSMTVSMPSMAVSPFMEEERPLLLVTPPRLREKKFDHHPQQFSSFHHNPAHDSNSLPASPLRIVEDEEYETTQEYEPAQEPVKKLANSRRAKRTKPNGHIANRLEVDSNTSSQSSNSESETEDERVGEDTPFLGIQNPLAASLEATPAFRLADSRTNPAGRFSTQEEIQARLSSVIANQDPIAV
# Chain of Torsin-1A-interacting protein 2 (Homo sapiens) (Q8NFQ8 whole entry, looked up): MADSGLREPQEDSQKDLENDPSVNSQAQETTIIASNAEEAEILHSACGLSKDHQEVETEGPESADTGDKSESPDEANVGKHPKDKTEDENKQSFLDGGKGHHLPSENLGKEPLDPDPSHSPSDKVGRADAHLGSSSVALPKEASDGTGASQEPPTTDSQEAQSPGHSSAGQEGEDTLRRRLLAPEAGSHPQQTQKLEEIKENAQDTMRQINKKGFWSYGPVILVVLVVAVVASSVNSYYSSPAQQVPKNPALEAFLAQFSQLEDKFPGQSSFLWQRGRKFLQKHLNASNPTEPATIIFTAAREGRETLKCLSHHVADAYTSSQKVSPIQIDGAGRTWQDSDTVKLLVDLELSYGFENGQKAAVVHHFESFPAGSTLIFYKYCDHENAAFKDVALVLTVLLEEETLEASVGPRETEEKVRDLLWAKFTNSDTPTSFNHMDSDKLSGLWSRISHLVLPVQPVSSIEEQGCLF
Structure (SMILES),composite z-score [1],composite z-score [2],composite z-score [3],composite z-score [4],composite z-score [5],composite z-score [6],composite z-score [7],z-score [8],composite z-score [9],composite z-score [10],composite z-score [11],z-score [12],z-score [13],z-score [14],composite z-score [15],z-score [16],composite z-score [17],composite z-score [18],composite z-score [19],composite z-score [20]
CC(=O)OC[C@H]1O[C@H](CCON=C[C@@H](C)[C@H](OCc2ccccc2)C(C)C)C=C[C@@H]1OC(C)=O,-0.567,0.57,-0.101,0.114,-0.113,-0.114,-0.339,0.447 (inactive),0.0538,0.312,1.12,-0.283 (inactive),-0.205 (inactive),-0.3 (inactive),-0.169,-0.608 (inactive),-0.138,0.559,0.226,-0.0093
CN(C)C(=O)[C@@]1(Cc2ccccc2)N=C(c2ccc(OCCCO)cc2)O[C@H]1c1ccccc1CN=[N+]=[N-],1.35,1.92,0.423,1.13,1.46,1.96,1.2,-1.47 (inactive),1.42,0.898,1.56,-1.88 (inactive),-0.31 (inactive),0.477 (inactive),3.17,0.73 (inactive),0.578,0.801,0.969,0.361
CC(C)[C@H](NC(=O)OC(C)(C)C)[C@@H](O)CC(=O)OC(C)(C)C,-0.273,-0.584,-0.116,-0.267,-0.756,-0.739,-1.18,0.0293 (inactive),-0.357,0.0881,-1.84,-0.0351 (inactive),-0.379 (inactive),0.596 (inactive),-1.63,-0.809 (inactive),-0.22,-0.531,-0.904,-0.29
CO[C@@H]1COC(=O)CC=C[C@@H](C)[C@@H]2C=C[C@@H](O)[C@@H](COC(=O)CC=C[C@H]1C)O2,-0.42,1.08,-0.0861,-0.251,-0.716,-0.688,-0.523,-0.969 (inactive),-0.176,-0.16,1.44,-1.85 (inactive),-0.862 (inactive),-0.562 (inactive),-0.284,-0.552 (inactive),-0.19,1.29,0.0667,-0.0112
